Experimental data taken from PubChem BioAssay AID1159580 (chemical genetic matrix, 2015).
The campaign covered roughly 5,500 compounds. About 2,000 (36%) were called active. Roughly 18% stayed inconclusive and do not appear here. Cut-off read from the data, not from the text of the source: active = normalized growth mostly below about 0.91 (no sharp cut-off); inconclusive = no clear call, values can overlap the other calls; inactive = mostly above about 0.92. The list shows a part of the results.

Assay: chemical genetic growth profiling, strain panel (AID 1159580);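 note: tested at 20 µM; growth read once vehicle control cultures reached saturation at 30 °C; 1 = growth at the plate median or of vehicle wells; lower values mean less growth of the strain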
Conditions: growth OD
[1] = S. cerevisiae deletion strains, locus YAL013W, strain DEP1, active compounds read low
[2] = S. cerevisiae deletion strains, locus YGR078C, strain PAC10, active compounds read low
[3] = S. cerevisiae deletion strains, locus YMR263W, strain SAP30, active compounds read low
[4] = S. cerevisiae deletion strains, locus YNL322C, strain KRE1, active compounds read low
[5] = S. cerevisiae deletion strains, locus YPL055C, strain LGE1, active compounds read low
[6] = S. cerevisiae deletion strains, locus YPL241C, strain CIN2, active compounds read low
[7] = S. cerevisiae deletion strains, locus YHR030C, strain SLT2, active compounds read low

Measured: normalized growth

O=C(O)[C@@H]1C[C@@H](C(=O)O)N1
inactive: [1] 1.02 | S. cerevisiae deletion strains, locus YAL040C, strain CLN3, active compounds read low 1.08 | S. cerevisiae deletion strains, locus YCL061C, strain MRC1 (second series), active compounds read low 1 | S. cerevisiae deletion strains, locus YER002W, strain NOP16, active compounds read low 1 | [2] 1.01 | S. cerevisiae deletion strains, locus YGR229C, strain SMI1, active compounds read low 0.986 | [3] 0.997 | S. cerevisiae deletion strains, locus YNL175C, strain NOP13, active compounds read low 1 | S. cerevisiae deletion strains, locus YNL197C, strain WHI3, active compounds read low 1.02 | S. cerevisiae deletion strains, locus YNL224C, strain SQS1, active compounds read low 0.978 | [4] 0.986 | S. cerevisiae deletion strains, locus YOR083W, strain WHI5 (second series), active compounds read low 1.03 | [5] 1.02 | [6] 0.992

CSc1sc(C#N)c2c1C(O)CCC2 (configuration not stated)
inactive: [1] 0.988 | S. cerevisiae deletion strains, locus YBR229C, strain ROT2, active compounds read low 0.973 | S. cerevisiae deletion strains, locus YDL101C, strain DUN1, active compounds read low 0.977 | S. cerevisiae deletion strains, locus YDR150W, strain NUM1, active compounds read low 0.948 | S. cerevisiae deletion strains, locus YEL061C, strain CIN8, active compounds read low 0.993 | [2] 0.983 | [7] 0.931 | S. cerevisiae deletion strains, locus YHR087W, strain rtc3, active compounds read low 0.968 | S. cerevisiae deletion strains, locus YJR043C, strain POL32, active compounds read low 0.961 | S. cerevisiae deletion strains, locus YJR075W, strain HOC1, active compounds read low 0.96 | S. cerevisiae deletion strains, locus YKL190W, strain CNB1, active compounds read low 0.992 | S. cerevisiae deletion strains, locus YLR039C, strain RIC1, active compounds read low 1.01 | S. cerevisiae deletion strains, locus YLR058C, strain SHM2 (second series), active compounds read low 0.982 | S. cerevisiae deletion strains, locus YLR085C, strain ARP6, active compounds read low 1.03 | S. cerevisiae deletion strains, locus YLR262C, strain YPT6, active compounds read low 1.01 | S. cerevisiae deletion strains, locus YML094W, strain GIM5, active compounds read low 1 | S. cerevisiae deletion strains, locus YMR219W, strain ESC1, active compounds read low 0.985 | [3] 0.95 | S. cerevisiae deletion strains, locus YNL128W, strain TEP1, active compounds read low 0.975 | S. cerevisiae deletion strains, locus YNL153C, strain GIM3, active compounds read low 0.976 | S. cerevisiae deletion strains, locus YNL298W, strain CLA4 (second series), active compounds read low 0.964 | [4] 1 | S. cerevisiae deletion strains, locus YNR030W, strain Alg12, active compounds read low 0.974 | S. cerevisiae deletion strains, locus YOL006C, strain TOP1, active compounds read low 0.959 | [5] 0.902 | [6] 0.982 | S. cerevisiae deletion strains, locus YPR135W, strain CTF4, active compounds read low 0.94 | S. cerevisiae strains, strain wild type, active compounds read low 0.984

CC(C)(C)NC[C@H](O)c1ccc(O)c(CO)c1
inactive: S. cerevisiae deletion strains, locus YAL021C, strain ccr4, active compounds read low 1.02 | S. cerevisiae deletion strains, locus YAL026C, strain drs2, active compounds read low 1.03 | S. cerevisiae deletion strains, locus YAL030W, strain snc1, active compounds read low 1.02 | S. cerevisiae deletion strains, locus YBL061C, strain skt5, active compounds read low 1.01 | S. cerevisiae deletion strains, locus YBR009C, strain hhf1, active compounds read low 1.03 | S. cerevisiae deletion strains, locus YBR023C, strain chs3, active compounds read low 1.02 | S. cerevisiae deletion strains, locus YBR171W, strain sec66, active compounds read low 1.04 | S. cerevisiae deletion strains, locus YBR231C, strain swc5, active compounds read low 1.03 | S. cerevisiae deletion strains, locus YBR279W, strain paf1, active compounds read low 1.02 | S. cerevisiae deletion strains, locus YCL011C, strain gbp2, active compounds read low 1.02 | S. cerevisiae deletion strains, locus YCL016C, strain dcc1, active compounds read low 1.02 | S. cerevisiae deletion strains, locus YCL061C, strain MRC1, active compounds read low 1.01 | S. cerevisiae deletion strains, locus YCL069W, strain vba3, active compounds read low 1.02 | S. cerevisiae deletion strains, locus YCR088W, strain abp1, active compounds read low 1.02 | S. cerevisiae deletion strains, locus YDL005C, strain med2, active compounds read low 1.02 | S. cerevisiae deletion strains, locus YDL040C, strain nat1, active compounds read low 1.02 | S. cerevisiae deletion strains, locus YDR001C, strain nth1, active compounds read low 1.01 | S. cerevisiae deletion strains, locus YDR069C, strain doa4, active compounds read low 1.04 | S. cerevisiae deletion strains, locus YDR137W, strain rgp1, active compounds read low 1.06 | S. cerevisiae deletion strains, locus YDR159W, strain sac3, active compounds read low 1.04 | S. cerevisiae deletion strains, locus YDR195W, strain ref2 1.02 | S. cerevisiae deletion strains, locus YDR297W, strain sur2, active compounds read low 1.05 | S. cerevisiae deletion strains, locus YDR334W, strain swr1, active compounds read low 1.02 | S. cerevisiae deletion strains, locus YDR335W, strain msn5, active compounds read low 1.01 | S. cerevisiae deletion strains, locus YDR392W, strain spt3, active compounds read low 0.992 | S. cerevisiae deletion strains, locus YEL003W, strain gim4, active compounds read low 1.01 | S. cerevisiae deletion strains, locus YEL037C, strain rad23, active compounds read low 1 | S. cerevisiae deletion strains, locus YEL061C, strain CIN8 (second series), active compounds read low 1.01 | S. cerevisiae deletion strains, locus YER015W, strain faa2, active compounds read low 1.02 | S. cerevisiae deletion strains, locus YER016W, strain bim1, active compounds read low 1.03 | S. cerevisiae deletion strains, locus YER111C, strain swi4, active compounds read low 1.02 | S. cerevisiae deletion strains, locus YER155C, strain BEM2 (second series), active compounds read low 1.03 | S. cerevisiae deletion strains, locus YFR010W, strain ubp6, active compounds read low 1.02 | S. cerevisiae deletion strains, locus YGL167C, strain pmr1, active compounds read low 1.01 | S. cerevisiae deletion strains, locus YGL173C, strain kem1, active compounds read low 1.03 | S. cerevisiae deletion strains, locus YGL227W, strain vid30, active compounds read low 1.01 | S. cerevisiae deletion strains, locus YGL240W, strain doc1, active compounds read low 1.02 | S. cerevisiae deletion strains, locus YGL253W, strain hxk2, active compounds read low 1.01 | S. cerevisiae deletion strains, locus YHR013C, strain ard1, active compounds read low 1.04 | S. cerevisiae deletion strains, locus YHR027C, strain rpn1, active compounds read low 1.02 | [7] 0.999 | S. cerevisiae deletion strains, locus YHR079C, strain IRE1, active compounds read low 0.97 | S. cerevisiae deletion strains, locus YHR142W, strain chs7, active compounds read low 1.01 | S. cerevisiae deletion strains, locus YJL092W, strain hpr5, active compounds read low 1.02 | S. cerevisiae deletion strains, locus YJL095W, strain BCK1 (second series), active compounds read low 1.01 | S. cerevisiae deletion strains, locus YJL095W, strain BCK1, active compounds read low 0.966 | S. cerevisiae deletion strains, locus YJL115W, strain asf1, active compounds read low 1.02 | S. cerevisiae deletion strains, locus YJL129C, strain trk1, active compounds read low 1.03 | S. cerevisiae deletion strains, locus YJL154C, strain vps35, active compounds read low 1.02 | S. cerevisiae deletion strains, locus YJL164C, strain tpk1, active compounds read low 1.02 | S. cerevisiae deletion strains, locus YJL166W, strain qcr8, active compounds read low 1.02 | S. cerevisiae deletion strains, locus YJL187C, strain SWE1, active compounds read low 1.02 | S. cerevisiae deletion strains, locus YJR066W, strain TOR1, active compounds read low 0.955 | S. cerevisiae deletion strains, locus YKL160W, strain elf1, active compounds read low 1.02 | S. cerevisiae deletion strains, locus YKR026C, strain gcn3, active compounds read low 1.01 | S. cerevisiae deletion strains, locus YKR091W, strain srl3, active compounds read low 1.02 | S. cerevisiae deletion strains, locus YLL001W, strain dnm1, active compounds read low 1.03 | S. cerevisiae deletion strains, locus YLL026W, active compounds read low 1.03 | S. cerevisiae deletion strains, locus YLL041C, strain sdh2, active compounds read low 1.02 | S. cerevisiae deletion strains, locus YLR027C, strain aat2, active compounds read low 1.02 | S. cerevisiae deletion strains, locus YLR113W, strain HOG1, active compounds read low 0.976 | S. cerevisiae deletion strains, locus YLR221C, strain rsa3, active compounds read low 1.02 | S. cerevisiae deletion strains, locus YLR258W, strain gsy2, active compounds read low 1.03 | S. cerevisiae deletion strains, locus YLR262C, strain YPT6 (second series), active compounds read low 1.03 | S. cerevisiae deletion strains, locus YLR320W, strain mms22, active compounds read low 1.02 | S. cerevisiae deletion strains, locus YLR342W, strain FKS1, active compounds read low 1.03 | S. cerevisiae deletion strains, locus YLR357W, strain rsc2, active compounds read low 1.06 | S. cerevisiae deletion strains, locus YLR370C, strain arc18, active compounds read low 1.02 | S. cerevisiae deletion strains, locus YLR384C, strain iki3, active compounds read low 1.02 | S. cerevisiae deletion strains, locus YML120C, strain ndi1, active compounds read low 1.01 | S. cerevisiae deletion strains, locus YMR058W, strain fet3, active compounds read low 1.02 | S. cerevisiae deletion strains, locus YMR125W, strain sto1, active compounds read low 1.03 | S. cerevisiae deletion strains, locus YMR129W, active compounds read low 1 | S. cerevisiae deletion strains, locus YMR205C, strain PFK2, active compounds read low 1.02 | S. cerevisiae deletion strains, locus YMR231W, strain pep5, active compounds read low 1.03 | S. cerevisiae deletion strains, locus YNL071W, strain lat1, active compounds read low 1.02 | S. cerevisiae deletion strains, locus YNL183C, strain NPR1, active compounds read low 0.912 | S. cerevisiae deletion strains, locus YNL209W, strain ssb2, active compounds read low 1.02 | S. cerevisiae deletion strains, locus YNL248C, strain rpa49, active compounds read low 1.01 | S. cerevisiae deletion strains, locus YNL322C, strain KRE1 (second series), active compounds read low 1.01 | S. cerevisiae deletion strains, locus YNR049C, strain mso1, active compounds read low 1.02 | S. cerevisiae deletion strains, locus YOR001W, strain rrp6, active compounds read low 1.02 | S. cerevisiae deletion strains, locus YOR070C, strain gyp1, active compounds read low 1.01 | S. cerevisiae deletion strains, locus YOR080W, strain dia2, active compounds read low 1.02 | S. cerevisiae deletion strains, locus YOR083W, strain WHI5, active compounds read low 1.01 | S. cerevisiae deletion strains, locus YOR106W, strain vam3, active compounds read low 1.02 | S. cerevisiae deletion strains, locus YOR231W, strain MKK1, active compounds read low 0.973 | S. cerevisiae deletion strains, locus YOR265W, strain rbl2, active compounds read low 1.01 | S. cerevisiae deletion strains, locus YOR270C, strain vph1, active compounds read low 1.07 | S. cerevisiae deletion strains, locus YOR290C, strain snf2, active compounds read low 1.03 | S. cerevisiae deletion strains, locus YPL051W, strain arl3, active compounds read low 1.02 | S. cerevisiae deletion strains, locus YPL078C, strain atp4, active compounds read low 1.02 | S. cerevisiae deletion strains, locus YPL106C, strain sse1, active compounds read low 1.03 | S. cerevisiae deletion strains, locus YPL240C, strain hsp82, active compounds read low 1.02 | S. cerevisiae deletion strains, locus YPL256C, strain CLN2, active compounds read low 0.971
